Assay results as given in the OligoGym collection.

target: EFNB2; test: pooled miR-30 sensor sort-seq; sequence = guide strand; details: shRNA
Note: reference of the scale not given here.

| Sequence | sensor-assay potency score (higher = more potent) |
| --- | --- |
| TAAAAAACCAACATTGCTCTAT | 0.0453 |
| TATAGTACCAGTCCTTGTCCAG | -0.415 |
| TTGGAAATCGCAGTTCTGCATA | -1.17 |

target: EGFLAM; test: as above; details: shRNA

| Sequence | sensor-assay potency score (higher = more potent) |
| --- | --- |
| ATAACAATATCTTCTGAGCAGC | -1.01 |
| TCTCTGTAGAGCATAACCGTGT | -0.368 |
| TAGAGCATAACCGTGTGCCAAC | -1.37 |
| TTAGATATAGACATCTTCTTGC | 0.604 |
| ATCTCTGTAGAGCATAACCGTG | -1.58 |
| TTGAGGTCCACTTCTTGTCGAA | -0.198 |
| TAGTCATTGACACAGAAGCTGT | -1.47 |
| TAAGCTGCTATGCTCACACGAT | -0.515 |
| ACACATTTGATCTTGATCCTGA | 0.527 |
| TTGATGTGTGATCTCTGGCAGC | -0.345 |
| TGAATCACAACACAGTCACTGA | -0.715 |
| TTCTTGTCGAAATCTGGCCTGA | -0.665 |

target: EGF; test: as above; details: shRNA

| Sequence | sensor-assay potency score (higher = more potent) |
| --- | --- |
| TAAACCTTTCTACTGGATCAAC | -1.16 |
| TTACTTACAATCTTGTAACTGA | 0.581 |
| TAAATTTTGAAACTACTGGCAA | -0.0191 |
| TAAATCACTCCTTCCAATCAGA | -0.116 |
| TTGTCTTTCTAAATCCACCCAA | 0.0842 |
| TAATGTGGACAGAACCTCCATC | -0.544 |
| TTCATTAACATCTTCACAGTAC | 0.809 |
| TTCTCTGTTGTACTGAATCCAA | -0.8 |
| TACTGTAATGATTCCTTCCTGT | 0.571 |
| AAACAAGTTGATGACATCGTTT | -0.985 |
| TTAGATCAACTTCACCACCTGC | -0.392 |
| TTAATTCTAACCATGTCCTTTC | -0.226 |
| TTAGTGATTATTTTGGAACGTT | 0.208 |
| TTGAGTAGGTGATTAGTCGTAG | 0.0164 |
| TATCAGAACATAGTTTTCCATC | -1.09 |
| TTGACCAAATAACTTCTTCATT | -1.32 |
| TCTTCTGACACTCTAGTCTTGG | -0.41 |
| TTGAGAATTGGCAAACAGCAAA | -1.09 |
| TATCGGGTGAGGAACAACCGCT | -0.49 |
| TATATTACATACTCTCTCTTGC | 0.906 |
| TTACATACTCTCTCTTGCCTTG | -0.0399 |
| TTGCAAACAAATTATGCTGTGT | 0.205 |
| TTCTGTAATGTTATCTTCTGAC | -0.544 |
